Screens: PubChem BioAssay, National Center for Advancing Translational Sciences (NCATS)
SARS PLP yeast – qHTS of Yeast-based Assay for SARS-CoV PLP; S. cerevisiae expressing SARS-CoV PLpro, growth rescue; Potency, µM (highest dose often 32.9 µM), for the others: at the top dose activity, positive = growth rescue, usual class: activators; 330,000 tested, 0.19% active; calls by dose curve; further: 0% is about no effect; nearly all actives have a fitted effect of over 55% in size
Pf growth 96h – Primary qHTS for delayed death inhibitors of the malarial parasite plastid, 96 hour incubation; P. falciparum luciferase reporter growth, 96 h; 320,000 tested, 6.9% active; Potency, µM (series often up to 28.7 µM), without a hit: at the top dose activity change, negative = inhibition, hits mostly inhibitors; AID 504834, 2011; further: on the % scale 0 is the no-effect control and ±100 the full control effect
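Parasite growth measured via integrated firefly luciferase reporter in P. falciparum. Infected erythrocytes at 2% hematocrit, 0.05% parasitemia final were treated 96 hours at 37 C under 5% CO2, and luminescence was read.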
AmpC inh detg – qHTS Inhibitors of AmpC Beta-Lactamase (assay with detergent) | Potency, µM (doses to about 114 µM), without a hit: at the highest dose activity change, negative = inhibition, most hits filed as inhibitors | 370,000 tested, 0.041% active | P00811 | AmpC hydrolysis of nitrocefin, absorbance 480 nm, 0.01% Triton;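 further: 0% = no-compound wells and -100% = no-enzyme wells; nearly all actives have a fitted effect of over 25% in size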
Target sequence (P00811 whole entry, looked up): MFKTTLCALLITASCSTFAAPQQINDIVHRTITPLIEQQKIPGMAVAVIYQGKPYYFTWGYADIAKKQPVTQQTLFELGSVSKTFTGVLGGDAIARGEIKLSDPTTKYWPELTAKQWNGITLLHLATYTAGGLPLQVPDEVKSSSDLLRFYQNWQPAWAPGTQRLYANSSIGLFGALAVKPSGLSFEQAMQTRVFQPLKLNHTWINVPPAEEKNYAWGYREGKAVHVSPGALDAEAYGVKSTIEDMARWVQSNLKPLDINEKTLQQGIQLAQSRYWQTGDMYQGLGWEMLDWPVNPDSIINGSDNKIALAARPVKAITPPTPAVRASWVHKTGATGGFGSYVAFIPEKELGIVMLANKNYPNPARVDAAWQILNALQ
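AmpC (5.3 nM in the dispensed reagent) in 20 mM phosphate pH 7.0 with 0.01% (detergent screen) or 0.0001% Triton X-100 was preincubated with compounds for 15 min at room temperature. Nitrocefin was then added from an 800 uM solution, and hydrolysis was followed at 480 nm.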
Sm TGR inh – qHTS Assay for the Inhibitors of Schistosoma Mansoni Peroxiredoxins; Schistosoma mansoni thioredoxin glutathione reductase (TGR), Q962Y6; Potency, µM (titrated, usually from 114 µM), without a hit: at the top dose activity change, negative = inhibition, hits mostly inhibitors; purified TGR, DTNB reduction, TNB absorbance 405 nm; 360,000 tested, 3% active; further: on the % scale 0 is the no-effect control and ±100 the full control effect; nearly all actives have a fitted effect of over 60% in size
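Kinetic colorimetric format: TGR-catalysed, NADPH-driven DTNB reduction monitored via TNB absorbance. Enzyme dispensed at 20 nM; compound exposure 15 min at room temperature before reaction start.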
Pf growth 48h – Primary qHTS for delayed death inhibitors of the malarial parasite plastid, 48 hour incubation; P. falciparum luciferase growth in erythrocytes, 48 h; Potency, µM (top dose mostly 28.7 µM), for the others: at the top dose activity change, negative = inhibition, most hits filed as inhibitors; 310,000 tested, 5.9% active; AID 504832, 2011; further: on the % scale 0 is the no-effect control and ±100 the full control effect
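Luminescence readout; reporter = integrated firefly luciferase in P. falciparum. RBC culture at 2% hematocrit, 0.1% parasitemia final, 37 C/5% CO2; decreased signal taken as growth inhibition.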
AmpC inh no detg – qHTS Inhibitors of AmpC Beta-Lactamase (assay without detergent); P00811; AmpC nitrocefin hydrolysis, absorbance 480 nm, 0.0001% Triton; Potency, µM (series often up to 57.1 µM), for the others: at the highest dose activity change, negative = inhibition, most hits filed as inhibitors; 330,000 tested, 0.52% active; AID 485341, 2010;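 further: plate controls were no compound for no effect and no enzyme for full effect; nearly all actives have a fitted effect of over 20% in size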
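AmpC (5.3 nM in the dispensed reagent) in 20 mM phosphate pH 7.0 with 0.01% (detergent screen) or 0.0001% Triton X-100 was preincubated with compounds for 15 min at room temperature. Nitrocefin was then added from an 800 uM solution, and hydrolysis was followed at 480 nm.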
The depositor's hits bear a star; ? = inconclusive; . = not tested or not shown. Hits are enriched below; roughly 12% of the tested compounds scored in any of these assays. Unless noted, the call rests on the fitted dose curve; in most records, active means well fitted curve in the direction sought with a large enough effect; inconclusive means small, poorly fitted or top-dose-only effect, or another doubt; inactive means no such curve, though single readings can be large; an effect the other way counts as inactive or inconclusive. Potency means the concentration at half of the fitted maximal effect.

SMILES | SARS PLP yeast | Pf growth 96h | AmpC inh detg | Sm TGR inh | Pf growth 48h | AmpC inh no detg
COc1ccccc1NC(=O)c1cc2cc3ccc(OC)c(Cl)c3nc2s1 | . | . | 3% | -8% | . | .
C[n+]1ccn(CC(=O)c2ccc(Br)cc2)c1 | 5% | 9.3µM* | 2% | 11% | 12µM* | -22%
Cc1ccc(-c2csc3ncnc(N4CCN(S(=O)(=O)c5cccs5)CC4)c23)cc1 | -8% | ? | -5% | -5% | 6.6µM* | -29%
COc1cccc(N2CCN(C(=O)c3cccc(NC(=O)c4nsc5ccccc45)c3)CC2)c1 | . | . | 1% | 8% | . | .
CCOc1ccc(CNC(=O)CCn2nc(C)c3c(C)n(-c4ccccc4)nc3c2=O)cc1 | . | . | 31% | 8% | . | .
Cc1c(C(=O)N2CCOCC2)oc2c1C(=O)CC(C)(C)C2 | -1% | 12µM* | -11% | -12% | 3% | 1%
COc1ccc(-c2nn(-c3ccccc3)cc2/C=N/NC(=O)c2cccc(S(=O)(=O)Nc3ccccc3OC)c2)cc1 | 4% | 2.3µM* | -16% | 2% | 3.3µM* | -38%
NCCCCCNC(=O)/C=N\O | 6% | 4% | -2% | -4% | 4% | -3%
CCOC(=O)c1c(-c2ccc3ccccc3c2)csc1NC(=O)CCCC(=O)O | -1% | -4% | ? | -11% | -10% | 32%
COc1ccc(CC(=O)NCC(c2cccs2)S(=O)(=O)c2ccc(F)c(C)c2)cc1 (stereo unspecified) | . | . | 6% | -7% | . | .
CCn1c(=N)n(CC(=O)c2ccco2)c2ccccc21 | 2% | . | ? | -10% | 2% | -12%
O=C(NNC(=O)c1cccnc1)Nc1cccc(Cl)c1Cl | 7% | 6% | -3% | 8% | 14% | -10%
COC(=O)c1cc(OC)c(OC)cc1NC(=S)NC(=O)c1ccco1 | -2% | 50% | 2% | 11µM* | 22% | 0%
O=C(Cn1cnc2c(nc3n2CCCCC3)c1=O)Nc1ccc(F)cc1 | . | . | 17% | 0% | . | .
Cc1ccc(-c2ccc(CCC(=O)O)n2-c2ccc(C(C)C)cc2)cc1 | . | . | -10% | 40µM* | . | .
Cc1ccc(OCC(=O)Nc2ccc(NC(=O)c3ccccc3)c(C)c2)cc1 | 0% | ? | ? | -3% | -10% | -16%
Cc1cc(NC(=O)CSc2nc3cc(Cl)ccc3o2)no1 | 0% | 56% | -2% | 6% | 8.3µM* | 1%
Cc1ccc(C(=O)N[C@@H](C)CN2C3=NC[C@H](C)N3C[C@H]2Cc2ccc(O)cc2)cc1Br | -2% | 4.1µM* | 5% | 50µM* | 10µM* | -16%
CCCS(=O)(=O)c1c(S(=O)(=O)CCC)c2c(C)cccn2c1C(=O)OC | 3% | 6% | ? | 10µM* | -2% | 3%
CC1(C)CC(NC(=O)c2ccc(Cl)c(S(=O)(=O)N(Cc3ccccc3)c3ccccc3)c2)CC(C)(C)N1 | . | 7.4µM* | -11% | -11% | 5.2µM* | 201%
CC1CCN(S(=O)(=O)c2ccc3c(c2)N(CC(=O)Nc2ccc(F)c(Cl)c2)C(=O)CO3)CC1 | . | . | 26% | -2% | . | .
Cc1cc(C)c(S(=O)(=O)Nc2ccc(-c3cn4ccccc4n3)cc2)c(C)c1 | 7% | . | 4% | -8% | 15µM* | -34%
O=C1CC(=Nc2ccccc2)NN1c1ccccc1 | -3% | 13µM* | -11% | 9% | ? | -26%
CC1Cc2ccccc2N1S(=O)(=O)c1cccc(C(=O)N2Cc3ccccc3CC2C(N)=O)c1 (stereo unspecified) | 17% | 13µM* | -18% | -13% | ? | 88%
Cc1ccc(CNC(=O)CN(c2ccc(Cl)cc2)S(C)(=O)=O)cc1 | 0% | ? | -10% | -13% | -12% | 13%
SMILES | SARS PLP yeast | Pf growth 96h | AmpC inh detg | Sm TGR inh | Pf growth 48h | AmpC inh no detg
CN(C)S(=O)(=O)c1ccc(Cl)c(NC(=O)COC(=O)/C=C/c2cnc3ccccc3n2)c1 | 1% | 32% | 9% | 3% | -5% | -17%
O=C(CCC(=O)N1CCN(Cc2ccc(F)cc2)CC1)Nc1nnc(C2CCCCC2)s1 | -1% | ? | -6% | -7% | -25% | 5%
CC1(C)CC(=O)C2=C(C1)N(c1ccc(F)cc1)C(=O)CC2c1ccsc1 (stereo unspecified) | 0% | 3.3µM* | ? | 4% | . | 3%
CN(C)S(=O)(=O)n1cc(/C=C(\NC(=O)c2ccccc2F)C(=O)NCCCn2ccnc2)c2ccccc21 | 8% | -7% | -23% | -5% | 10µM* | 329%
CCCOC(=O)CSc1nc(N2CCOCC2)c2c(c1C#N)CC(C)(C)OC2 | 4% | 1.9µM* | 0% | 12% | ? | 79%
Cc1ccc(C)n1-n1c(C)nc2sc3c(c2c1=O)CCCCC3 | -11% | 12µM* | 4% | 6% | 12µM* | 15%
COc1cc2c(cc1OC)C(C)N(C(=O)c1sccc1C)CC2 (stereo unspecified) | -2% | ? | -1% | 3% | -3% | -1%
CCN(CC)C(=O)c1cc(-c2ccc(Cl)cc2)on1 | . | . | 24% | -7% | . | .
O=C(c1ccc(F)c(S(=O)(=O)N2CCOCC2)c1)N1CCN(c2ccc(F)cc2)CC1 | 2% | 6.6µM* | -13% | -8% | ? | 162%
COc1cc(OC)cc(C(=O)NCc2ccc3c(c2)CCN3C(=O)c2ccccc2)c1 | . | . | 11% | 10% | . | .
